Data on 116 compounds can be found in ChEMBL document CHEMBL4513216, “Probing the Open Global Health Chemical Diversity Library for Multistage-Active Starting Points for Next-Generation Antimalarials” (ACS Infect Dis, 2020).

Screen size: about 69,000 compounds; about 8,600 (12%) showed an effect of 50% or more. For the sample, strong results were picked, then their nearest neighbours and some compounds at random.

The assay has as its system Plasmodium berghei. Briefly: Screen against P. berghei liver stage (PbLuc), transformed with Luciferase, at 10uM. Type of assay: functional, HepG2. The note with it: tested at 10 uM.
For `Cc1nc(CN(Cc2ccncc2)C2CCN(C)CC2)cs1`, the INHIBITION came to 8.46%.

As to `C[C@@H]1CN(c2nc(O)cc(Cc3ccccc3F)n2)C[C@H](C)O1`, the INHIBITION is on record as 15.5%.

Consider `CC(NC(=O)COc1ccccc1Cl)c1nnc2n1CCC2` (stereo unspecified), for which the INHIBITION was determined as -40.7%. The value for `CC(=O)N1CCC(c2nc3ccc(-c4cccc(F)c4)cn3n2)CC1` was 79.2%; that for `Cc1ccc(CN2CCC(n3cc(C(O)c4ccccc4)nn3)CC2)o1` (stereo unspecified) was 48.5%; that for `COc1cc(C)c(C2CC(=O)NCc3nc4sccn4c32)cc1C` (stereo unspecified) was -9.18%. Next, `Cn1nc(CN2CCC(c3ccncc3)CC2)c2c(Cl)cccc21`: -18.1%; `CN(C)C(=O)CN1CCOCC2(C1)CN(c1ncc(F)cn1)CCO2` (stereo unspecified): 10.6%. The value for `O=C(CC1CCCCC1)N1CCOCC1CO` (stereo unspecified) was -40%; that for `O=C([C@H]1C[C@H]2CN(c3ncc(F)cn3)C[C@@H]1O2)N1CCCC1` was 41.2%; that for `CC(=O)c1c(F)cccc1NCC(O)C1CC1` (stereo unspecified) was 26%.

For `N#Cc1cccc(OCCN2CCCC2C(=O)N2CCSCC2)c1` (stereo unspecified), the INHIBITION stood at 55.3%. Regarding `Cn1ccnc1C(=O)NC[C@@H]1OC[C@H]2CN(CC3CC3)CC[C@H]21`, the INHIBITION is reported as 20.4%. Next, `N#Cc1ccc(CNC(=O)C2=NN(c3ccccc3)C(=O)CN2)cc1`: -72.2%; `COCCN(C)C[C@@H]1CN(C(=O)C(C)(C)c2ccccc2)C[C@@H]1CO`: 60.6%. As to `CSC(C)(C)CNC(=O)NCc1cccc(-n2cncn2)c1`, the INHIBITION is -17.9%.

For `NC(=O)COc1ccc(CNCc2cc(F)cc(F)c2)cc1`, the INHIBITION turned out to be -28%. The value for `COc1ccc(CNc2cnn(C)c(=O)c2Cl)cc1` was 52.3%; that for `CC(NC(=O)NCCn1ccnc1)c1ccc2c(c1)OCCO2` (stereo unspecified) was 31.8%; that for `CC(C)NC(=O)NCCCc1cccc(F)c1` was 12.2%. The value for `Cc1nc(=O)c(CC(=O)N2C[C@@H]3CC[C@H]2CN(C(=O)N(C)C)C3)c(C)[nH]1` was 0.547%; that for `Cc1nc(O)ccc1C(=O)N1CCCC1c1nc(-c2ccccc2)n[nH]1` (stereo unspecified) was 69.8%. Take `CC(C)N1CCC2(CC1)C(=O)N(c1cccnc1)c1ccc(F)cc12`: the INHIBITION is listed as 28.2%. In the case of `CCN(CCS(=O)(=O)c1ccc(Cl)cc1)Cc1ccc(OC)c(OC)c1`, the INHIBITION turned out to be 70.5%. The value for `CCOCC1CN(S(C)(=O)=O)Cc2cnn(CC3CCOCC3)c21` (stereo unspecified) was 30.1%; that for `O=C(Nc1ccccc1N1CCOC1=O)N1CCc2sccc2C1` was 18.4%; that for `CNC(=O)NC(=O)CCSc1ccccc1C` was 29.8%. The value for `Cc1cccc(CN2CC[C@H]3O[C@H](C(=O)Nc4cnccn4)CC[C@H]32)n1` was 34.3%; that for `FC(F)Oc1ccccc1CNCc1cc(Br)c2c(c1)OCO2` was 58.6%.

As to `Cc1cc(NC(=O)NCc2ccc(C)s2)no1`, the INHIBITION worked out at 56.8%. The value for `CCc1nnc(CNC(=O)CCN2CCN(c3cccc(C)c3)CC2)s1` was 52.1%; that for `CC(=O)N1CC(=O)N(c2cnn(C)c2)CC12CCN(CC1CC1)C2` (stereo unspecified) was 30.1%.

`CCN(c1ccc(C(=O)NCc2ccnc(C)n2)cc1)C(C)C`: the INHIBITION stood at 0.433%. The value for `CCc1nnc2n1CCN(C(C(=O)N(CC)CC)c1ccccc1)C2` (stereo unspecified) was 19.4%.

As for `CC(O)c1cn(Cc2ccc(Cl)cc2Cl)nn1` (stereo unspecified), the INHIBITION was determined as 7.92%.

With `Cc1nc(N2C[C@@H](CN3CCCN(C)CC3)[C@@H](CO)C2)c2ccsc2n1`, the INHIBITION was determined as 50.1%. For the compound `O=C1CN(Cc2occc2C(=O)NCCc2ccc(F)cc2)CCN1`, the INHIBITION was determined as 8.41%.

Regarding `CCn1c(CN(C)Cc2csc(C)n2)nc2cc(F)ccc21`, the INHIBITION is recorded as 45.2%. Next, `c1ccc(N2CCCC3(CCN(Cc4nccs4)C3)C2)nc1` (stereo unspecified): 29.1%; `COCCCNC(=O)NCc1cccn1Cc1ccccc1C`: 60.7%. As to `COCc1cc(NCCCSc2nnc(C)s2)ncn1`, the INHIBITION is recorded as 58.8%. `Cc1cccc(CN2CCCn3c(nnc3CN3CCCC3=O)C2)n1`: the INHIBITION came to 24.8%. The value for `CN1CCN(c2ccccc2CNC(=O)Cc2ccccc2F)CC1` was 14.3%; that for `CC(C)c1nc(CNc2nccc(CCC(F)(F)F)n2)cs1` was 16.2%; that for `Cc1nc(C)c(C(=O)N2CCCC2c2nc(O)cc(C(C)C)n2)s1` (stereo unspecified) was 13.5%. For the compound `CN(Cc1ccccc1)CC(O)Cn1cnc2ccc(Br)cc2c1=O` (stereo unspecified), the INHIBITION is on record as 14.92%. The value for `CCOCC1CN(c2ccncn2)Cc2cnn(CC)c21` (stereo unspecified) was 5.67%. Next, `CC(C)CCN(C(=O)CCn1cc(S(N)(=O)=O)cn1)C1CC1`: 11.4%; `CN(Cc1ccc2c(c1)OCO2)Cc1nc(-c2ccco2)no1`: 15%. On to `Cc1nn(Cn2ccc(C(=O)N3CCCC3)n2)c(C)c1Cl`, for which the INHIBITION is given as 7.92%. As for `c1ccc(CN2Cc3nccn3CC(Cn3cccn3)C2)nc1` (stereo unspecified), the INHIBITION is recorded as 56.6%. For `CS(=O)(=O)N[C@H]1COC[C@@H]2CN(Cc3ccco3)C[C@@H]21`, the INHIBITION is -19.1%.

As to `CC(=O)N[C@@H]1CN(Cc2ccccc2C#N)C[C@H]1c1ccc(C)cc1`, the INHIBITION was determined as 41.3%. Next, `O=C1OCCN1CCSc1nnnn1CC(F)(F)F`: 42.4%. Next, `CCn1nnnc1-c1cccc(NC(=O)CCOC(C)C)c1`: 4.01%. Next, `CC(=O)N1CCCC2(CCC(=O)N2Cc2cccnc2)C1` (stereo unspecified): 6.27%; `Cc1noc2nc(C3CCCN(Cc4cccnc4)C3)cc(C(F)F)c12` (stereo unspecified): 41.2%; `OCc1cn(Cc2cccc(C(F)(F)F)c2)nn1`: -5.1%.

In the case of `CC(C)(C)c1ccn(C2(C(=O)O)CCN(c3ccnc(N)n3)CC2)n1`, the INHIBITION is recorded as 34.5%. Next, `CCN(Cc1cc(F)ccc1Cl)C1CCS(=O)(=O)C1` (stereo unspecified): 12.1%. Next, `COc1ccnc(N2CCN(CC(=O)N3CCC(C)CC3)CC2)n1`: -22.9%; `CCSc1cncc(N2CCC(C(=O)NC(C)C(C)C)CC2)n1` (stereo unspecified): -26.2%; `O=C(c1ccco1)N1CCC2(CCCN(c3ncc(F)cn3)C2)C1` (stereo unspecified): 43%. Turning to `CCCOc1ccc(CNC2CCCc3c2cnn3CC)cc1OC` (stereo unspecified), the INHIBITION is recorded as 52%. The value for `O=C(NCCn1ccnc1)NCC(c1ccco1)N1CCCC1` (stereo unspecified) was -14%; that for `CC(C)(C)n1ncc(NCc2ccccc2)c(Cl)c1=O` was 61.1%; that for `CN(CC(=O)N1CCC(COc2ccccc2)CC1)c1cnccn1` was -16.295%. Consider `CCC1CN(CC(=O)NCCN2CCCCC2)c2ccccc2S1` (stereo unspecified), for which the INHIBITION was found to be 9.57%.

With `COCc1noc(C2(c3ccc(F)cc3)CC2)n1`, the INHIBITION came out at 11.6%. The value for `Cc1ccc(CC(=O)N2CCC(Nc3ccc(C)nn3)CC2)cn1` was 1.78%; that for `O=C(CCc1nccs1)N1CCN(c2cccnn2)CC1` was 1.77%; that for `CNc1ccc(CC2CCCN(C(=O)c3cnccn3)C2)nn1` (stereo unspecified) was 32.3%. Next, `COc1ccc(C(CNS(=O)(=O)c2cn(C)nc2C)N2CCCC2)cc1` (stereo unspecified): 23.15%; `Cc1ccccc1C(C)N(C)Cc1nc2c(cnn2C)c(=O)[nH]1` (stereo unspecified): 26.45%.

`Cc1noc(C)c1CN(C)C(=O)Cn1c(=O)n(C)c2ccccc21`: the INHIBITION came to 26.8%.

In the case of `O=C(Cc1ccc2c(c1)CCO2)N1CCN(c2ccccn2)CC1`, the INHIBITION is on record as -13.5%.

Consider `Cc1nc(C(=O)N2CCN(C(=O)C3CCC3)[C@@H]3CS(=O)(=O)C[C@@H]32)cs1`, for which the INHIBITION is 33.1%. As for `O=C1CC2(CCN(c3nncs3)C2)CN1c1cccc(F)c1` (stereo unspecified), the INHIBITION is listed as -6.3%. Next, `COCCN(CC(C)C)C(=O)c1cccc(Nc2cnccn2)c1`: 46.6%. Regarding `CC(C)c1nc(C2CCCN(C(=O)CCCn3cccn3)C2)no1` (stereo unspecified), the INHIBITION was -29.8%.

For the compound `O=C(CSc1ccncc1)N1CCC2(CC1)c1ccccc1CC2O` (stereo unspecified), the INHIBITION turned out to be -16.8%.

With `Cn1cc(I)c(C(=O)NC2CCCCC2)n1`, the INHIBITION was determined as 25.4%.

With `COCCn1ccnc1CN(Cc1ccccn1)Cc1sccc1C`, the INHIBITION worked out at 71%.

Take `CC(NC(=O)NCCCn1cncn1)c1ccc(C#N)cc1` (stereo unspecified): the INHIBITION was determined as 24.75%. Next, `CCN1CC2(CC1=O)CN(Cc1ccc(C)o1)CCN(C(=O)C(C)C)C2` (stereo unspecified): 42.5%; `OC1(CN2CCC(Oc3cccnc3)CC2)CNCCOC1` (stereo unspecified): -16.8%; `CCOc1cc(C)nc(N2CCN(C(=O)c3cn[nH]c3CC)CC2)n1`: 44.1%.

As to `CS(=O)(=O)N1CCC(c2nc3ccc(-c4cccc(F)c4)cn3n2)CC1`, the INHIBITION is listed as 58.3%. Next, `O=C(c1ccsc1)N1CCc2onc(COc3ccccn3)c2C1`: 45.8%; `Cc1cnn(C2CCCN(C(=O)c3cccc4c3OCO4)C2)c1` (stereo unspecified): 56.6%.

In the case of `CC(C)CN1CC(c2nc(-c3ccc(F)cc3)c[nH]2)CC1=O` (stereo unspecified), the INHIBITION stood at 27.5%. The value for `CC(C)c1nnc2n1CC(CNCc1nnc(C(C)(C)C)o1)CC2` (stereo unspecified) was 3.77%.

For `CCCn1nccc1NC(=O)CN1CCc2cnc(CC)nc2C1`, the INHIBITION is 23.6%. The value for `CN(c1ncnc2ccccc12)C1CCCN(c2cccnn2)C1` (stereo unspecified) was 52%; that for `NC(=O)COc1cccc(C(=O)N2CCCC(n3cccn3)C2)c1` (stereo unspecified) was 20.1%; that for `Cc1nnc(C2CCN(C(=O)c3cnc4ccccc4n3)CC2)s1` was 31.2%. The value for `CCn1cc(-c2cc(C(=O)N3CCOCC3)c3cc(Cl)ccc3n2)cn1` was 12.9%. For the compound `Cc1cc(C[C@@H]2CCC[C@H]2NCc2ccccc2C)on1`, the INHIBITION is 44.1%.

In the case of `CCc1ccc(C(N)c2cccc(S(C)(=O)=O)c2)cc1` (stereo unspecified), the INHIBITION was 48.1%.

As to `CCc1ncc2c(n1)CN(c1cc(NCCO)nc(N)n1)C2`, the INHIBITION was -63.2%.

For `Cc1cc2ccccc2n1CCC(=O)N1CCC2(CC1)CNC(=O)C2`, the INHIBITION was 29.4%.

Take `Cc1ccc(N2CC3(COCCN(Cc4ccccn4)C3)OCC2=O)s1` (stereo unspecified): the INHIBITION was found to be 60.1%. The value for `COc1ccc(C)cc1CNC(=O)C1=NN(c2ccccc2)C(=O)CN1` was -174%; that for `Cc1ccc(CNC(=O)C2=NOC3(CCCNC3)C2)cc1` (stereo unspecified) was -13.1%.

On to `Cc1nc(CN2CCCC(N(C)Cc3cnn(C)c3)C2)no1` (stereo unspecified), for which the INHIBITION was determined as 5.48%. The value for `CN1CCCCC12Cc1ccccc1CN(C(=O)c1ccccc1)C2` (stereo unspecified) was 10.1%; that for `O=C(c1cccs1)N1CCCC2(COCCN(c3cccnc3)C2)C1` (stereo unspecified) was 67.2%; that for `CCCn1nc2c(cc1=O)CN(Cc1c(C)noc1C)CC2` was 2.69%. The value for `O=C1CC(c2ccsc2)c2cnn(C3CCCC3)c2N1` (stereo unspecified) was 6.09%. On to `CCc1cc(CN(C)C(=O)CN2CC3(CCNCC3)OC2=O)on1`, for which the INHIBITION was 44.2%. The value for `CC(=O)N1CCN(C2CCCCc3ccccc32)CC1` (stereo unspecified) was -1.16%; that for `COc1ncccc1CNC(=O)N(Cc1ccc(F)cc1F)C1CC1` was 48.2%; that for `O=C1COC2(CCN(Cc3nccs3)CC2)CN1c1ccccc1` was 35.6%.

Regarding `Cc1nn(C)c(N(C)C)c1CNCc1cccc(Br)c1`, the INHIBITION is on record as -22.1%. Turning to `Cc1cc(NC(=O)c2ccc(CN3CC[C@H](O)C3)cc2)ccc1F`, the INHIBITION amounted to 90.3%. Regarding `COc1ccc(C)cc1-n1cnnc1CC1CCNCC1`, the INHIBITION worked out at 64.6%.
